An excerpt weighted towards active compounds, which were near 19% of everything screened.
Cycloheximide cs = affects cycloheximide protein synthesis inhibition readout, counter-screen. cell reporter, cycloheximide protein synthesis inhibition counterscreen. max response, %. actives 12% (n = 300,000); in the data active means max response mostly above about 13%, no sharp cut-off; inactive means mostly below about 14%; further: read at 38.3 µM for the half of the compounds with a filed dose
Pf growth 48h = inhibits P. falciparum growth in the first generation, 48 h | actives 5.9% (n = 310,000) | P. falciparum luciferase growth in erythrocytes, 48 h | AID 504832 | Potency, µM (highest dose often 28.7 µM), actives largely listed as inhibitors
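Cell-based growth assay: transgenic P. falciparum expressing firefly luciferase, cultured in red cells within RPMI 1640 containing 0.5% w/v Albumax, 24 mM bicarbonate and gentamycin. A drop in luciferase activity indicates inhibition.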
Pf growth 96h = P. falciparum growth inhibition at 96 hours; P. falciparum luciferase reporter growth, 96 h; Potency, µM (series often up to 28.7 µM), actives largely listed as inhibitors; actives 6.9% (n = 320,000)
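96 h incubation, 37 C, 5% CO2, of luciferase-reporter P. falciparum-infected RBCs (2% hematocrit, 0.05% parasitemia final) with test compounds; endpoint luminescence.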
SARS PLpro yeast = blocks SARS-CoV papain-like protease in a yeast assay | S. cerevisiae expressing SARS-CoV PLpro, growth rescue | Potency, µM (doses to about 32.9 µM), actives largely listed as activators | actives 0.19% (n = 330,000) | AID 485353; calls by dose curve; further: nearly all actives have a fitted effect of over 55% in size
Shiga inhibitor = inhibitors of Shiga toxin in Vero cells; Vero cells, Shiga toxin protein synthesis inhibition reporter; inhibition, % at 38.7 µM; actives 9.2% (n = 290,000); in the data active means inhibition mostly above about 28%, no sharp cut-off; inactive means mostly below about 43%
AMA1-RON2 inh = inhibitors of Plasmodium falciparum AMA1-RON2 interaction; AlphaScreen AMA1-biotinylated RON2 peptide binding; Potency, µM (doses to about 58.2 µM), most hits filed as inhibitors; actives 0.2% (n = 360,000); further: nearly all actives have a fitted effect of over 45% in size
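AMA1 (3D7) with his tag at 25 nM final met compounds first, then biotinylated RON2 peptide at 25 nM; detection used donor plus acceptor beads, 10 µg/mL apiece, read by AlphaScreen after 30 min at room temperature.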
Hits are given with their value; [ ] = remark or other dose. Unless noted, the call rests on the fitted dose curve; in most records, active means well fitted curve in the direction sought with a large enough effect; inconclusive means small, poorly fitted or top-dose-only effect, or another doubt; inactive means no such curve, though single readings can be large; an effect the other way counts as inactive or inconclusive.

Results for CCOC(=O)c1cc(-c2ccc(OC)cc2)nc2c1c(C)nn2CCC#N ?
Cycloheximide cs: inactive; Pf growth 48h: 5.2µM; SARS PLpro yeast: inactive; Shiga inhibitor: inactive; AMA1-RON2 inh: inactive

Results for COc1cc(C(=O)OCC(=O)c2cc(C)n(CC3CCCO3)c2C)ccc1OCC(=O)N1CCOCC1 (centres undefined) ?
AMA1-RON2 inh: inactive

How did COc1ccc(N=Nc2ccc3ccccc3c2)c(O)c1 do in these assays?
Cycloheximide cs: 50; Pf growth 48h: inactive; Pf growth 96h: inactive; SARS PLpro yeast: inactive; AMA1-RON2 inh: inconclusive

How did CCn1cc(/C=C(\NC(=O)c2ccccc2)C(=O)NCCN2CCOCC2)c2ccccc21 do in these assays?
AMA1-RON2 inh: inactive

How did Cc1cccc(NC(=O)CNC(=O)[C@H]2O[C@@H](n3ccc(=O)[nH]c3=O)[C@H](O)[C@@H]2O)c1C do in these assays?
AMA1-RON2 inh: inactive

What do the screens show for `COC(=O)C1=C(Nc2ccc(C)cc2)C=C(C)C(C(=O)OC)C1c1ccc(OC)cc1` (centres undefined)?
Cycloheximide cs: inactive; Pf growth 48h: 4.15µM; Pf growth 96h: inconclusive; SARS PLpro yeast: inactive; Shiga inhibitor: inactive; AMA1-RON2 inh: inactive

Results for CCOC(=O)c1ccc(NC(=O)NCc2ccc(OC)cc2)cc1 ?
Cycloheximide cs: inactive; Pf growth 48h: inconclusive; Pf growth 96h: inactive[5.75 µM]; SARS PLpro yeast: inactive; Shiga inhibitor: inactive; AMA1-RON2 inh: inactive

Results for O=C(NNC1=Nc2ccccc2SC1)c1ccc(Cl)cc1 ?
Cycloheximide cs: inactive; Pf growth 48h: inconclusive; Pf growth 96h: inconclusive; SARS PLpro yeast: inactive; Shiga inhibitor: inactive; AMA1-RON2 inh: inactive

How did Cc1ccc(O)c(C2=Nc3ccccc3N=C(c3ccco3)C2)c1 do in these assays?
Cycloheximide cs: 24; Pf growth 48h: inconclusive; Pf growth 96h: inconclusive; SARS PLpro yeast: inactive; Shiga inhibitor: inactive; AMA1-RON2 inh: inactive

Results for O=C(CSc1nc2ccccc2[nH]1)NCc1ccco1 ?
Cycloheximide cs: inactive; Pf growth 48h: inactive; Pf growth 96h: inactive; SARS PLpro yeast: inactive; Shiga inhibitor: inactive; AMA1-RON2 inh: inactive

Results for O=C(NNC(=O)C1CC2CCC1C2)c1sc2ccccc2c1Cl (centres undefined) ?
Cycloheximide cs: 54.0; Pf growth 48h: inactive; Pf growth 96h: inactive; SARS PLpro yeast: inactive; Shiga inhibitor: 84.8; AMA1-RON2 inh: inactive

How did Cc1ccc2c(c1)/C(=N/O)CCS2 do in these assays?
Cycloheximide cs: inactive; Pf growth 48h: inactive; Pf growth 96h: inactive; SARS PLpro yeast: inactive; Shiga inhibitor: inactive; AMA1-RON2 inh: inactive

What do the screens show for `O=S(=O)(c1ccc(F)c(F)c1F)N1CCN(C(=S)Nc2ccccc2)CC1`?
Cycloheximide cs: inactive; Pf growth 48h: 2.3µM; Pf growth 96h: inconclusive; SARS PLpro yeast: inactive; Shiga inhibitor: inactive; AMA1-RON2 inh: inactive

How did CCCCc1nnc(NC(=O)Cc2ccc(OC)c(S(=O)(=O)N3CCOCC3)c2)s1 do in these assays?
Pf growth 48h: 10µM; Pf growth 96h: inconclusive; SARS PLpro yeast: inactive; AMA1-RON2 inh: inactive

What do the screens show for `O=C(/C=C/c1ccccc1)N1CCC(N2CCC(C(=O)N3CCOCC3)CC2)CC1`?
Cycloheximide cs: inactive; Pf growth 48h: inactive; Pf growth 96h: inactive; SARS PLpro yeast: inactive; Shiga inhibitor: inactive; AMA1-RON2 inh: inactive

How did CC(C)(C)c1csc(NC(=O)Cc2cccs2)n1 do in these assays?
Cycloheximide cs: 33; Pf growth 48h: inactive; Pf growth 96h: inactive; SARS PLpro yeast: inactive; Shiga inhibitor: 61; AMA1-RON2 inh: inactive

What do the screens show for `Cc1cc(N/N=C/c2c(O)ccc3ccccc23)nc(-c2ccccc2O)n1`?
Cycloheximide cs: inactive; Pf growth 48h: 6.57µM; Pf growth 96h: inconclusive; SARS PLpro yeast: inconclusive; Shiga inhibitor: inactive; AMA1-RON2 inh: inactive

Results for O=C(CCC1CCCC1)NCc1ccccn1 ?
Cycloheximide cs: inactive; Pf growth 48h: inconclusive; Pf growth 96h: inactive; SARS PLpro yeast: inactive; Shiga inhibitor: inactive; AMA1-RON2 inh: inactive

How did O=C(CCC(=O)N1CCSc2ccccc21)NC1CCCCC1 do in these assays?
Cycloheximide cs: inactive; Pf growth 48h: inactive; Pf growth 96h: inconclusive; SARS PLpro yeast: inactive; Shiga inhibitor: inactive; AMA1-RON2 inh: inactive

How did C[C@H](CO)N1C[C@H](C)[C@@H](CN(C)S(C)(=O)=O)Oc2ccc(NS(=O)(=O)c3ccccc3)cc2C1=O do in these assays?
SARS PLpro yeast: inactive; AMA1-RON2 inh: inactive

What do the screens show for `O=C(Nc1nc2ccsc2c(=O)s1)c1ccc(Cl)cc1`?
Cycloheximide cs: 30; Pf growth 48h: inactive; Pf growth 96h: inactive; SARS PLpro yeast: inactive; Shiga inhibitor: 88; AMA1-RON2 inh: inactive

How did O=C(Nc1ccc(NC(=O)N2CCN(c3ccccc3O)CC2)cc1)N1CCN(c2ccccc2O)CC1 do in these assays?
Cycloheximide cs: inactive; Pf growth 48h: inconclusive; Pf growth 96h: 5.9µM; SARS PLpro yeast: inactive; Shiga inhibitor: inactive; AMA1-RON2 inh: inactive

What do the screens show for `CCC(Cc1ccccc1)NC(=O)CCn1cccc1` (centres undefined)?
Cycloheximide cs: inactive; Pf growth 48h: inactive; Pf growth 96h: 5.86µM; SARS PLpro yeast: inactive; Shiga inhibitor: inactive; AMA1-RON2 inh: inactive

How did CCOC(=O)C1=C(O)C(=O)N(C2CCCCC2)C1 do in these assays?
Cycloheximide cs: inactive; Pf growth 48h: inactive; Pf growth 96h: inactive; SARS PLpro yeast: inactive; Shiga inhibitor: inactive; AMA1-RON2 inh: inactive

How did Cc1cc(=O)oc(C)c1C(=O)NCCCN1CCN(c2ccc(F)cc2)CC1 do in these assays?
Cycloheximide cs: inactive; Pf growth 48h: inconclusive; Pf growth 96h: 0.74µM; SARS PLpro yeast: inactive; Shiga inhibitor: inactive; AMA1-RON2 inh: inactive

How did CCOC(=O)[C@@H]1[C@H]2COc3cc(OC)ccc3[C@@H]2N2C(=O)N(c3ccccc3)C(=O)[C@]12C do in these assays?
SARS PLpro yeast: inactive; AMA1-RON2 inh: inactive

What do the screens show for `Cc1ccc(C(=O)Nc2nc(-c3ccccn3)cs2)s1`?
Pf growth 48h: 0.41µM; Pf growth 96h: inconclusive; SARS PLpro yeast: inactive; AMA1-RON2 inh: inactive

Results for [O-][n+]1ccccc1/C=C/c1ccccc1 ?
AMA1-RON2 inh: inactive

How did CC1(c2ccc(Cl)cc2)NC(=O)N(CN2CCOCC2)C1=O (centres undefined) do in these assays?
Cycloheximide cs: inactive; Pf growth 48h: inactive; Pf growth 96h: inactive; SARS PLpro yeast: inactive; Shiga inhibitor: inactive; AMA1-RON2 inh: inactive

How did CC(C)(C)c1ccc(-c2nc(C#N)c(NCCCn3ccnc3)o2)cc1 do in these assays?
Cycloheximide cs: inactive; Pf growth 48h: inconclusive; Pf growth 96h: 8.3µM; SARS PLpro yeast: inactive; Shiga inhibitor: inactive; AMA1-RON2 inh: inactive

Results for Fc1ccc(-c2nc(-c3cccs3)[nH]c2-c2ccc(F)cc2)cc1 ?
Cycloheximide cs: inactive; Pf growth 48h: inconclusive; Pf growth 96h: inconclusive; SARS PLpro yeast: inactive; Shiga inhibitor: inactive; AMA1-RON2 inh: inactive

Results for COc1ccc(NC(=O)CC2CCCC2)cc1S(=O)(=O)N1CCCCC1 ?
Cycloheximide cs: inactive; Pf growth 48h: inactive; Pf growth 96h: inconclusive; SARS PLpro yeast: inactive; Shiga inhibitor: inactive; AMA1-RON2 inh: inactive[11.6 µM]
